Source: PubChem (Paczesny and Yang Labs, IUPUI and University of Michigan)
ST2 IL33 inh: blocks human ST2 binding to IL-33; 78,000 compounds, 2.3% hits; inhibition, % for hits at 17 µM; Q01638; AlphaLISA ST2-Fc/biotin-IL-33 interaction, 1 h; in the data active means inhibition above about 30%
Target sequence (Q01638 whole entry, looked up): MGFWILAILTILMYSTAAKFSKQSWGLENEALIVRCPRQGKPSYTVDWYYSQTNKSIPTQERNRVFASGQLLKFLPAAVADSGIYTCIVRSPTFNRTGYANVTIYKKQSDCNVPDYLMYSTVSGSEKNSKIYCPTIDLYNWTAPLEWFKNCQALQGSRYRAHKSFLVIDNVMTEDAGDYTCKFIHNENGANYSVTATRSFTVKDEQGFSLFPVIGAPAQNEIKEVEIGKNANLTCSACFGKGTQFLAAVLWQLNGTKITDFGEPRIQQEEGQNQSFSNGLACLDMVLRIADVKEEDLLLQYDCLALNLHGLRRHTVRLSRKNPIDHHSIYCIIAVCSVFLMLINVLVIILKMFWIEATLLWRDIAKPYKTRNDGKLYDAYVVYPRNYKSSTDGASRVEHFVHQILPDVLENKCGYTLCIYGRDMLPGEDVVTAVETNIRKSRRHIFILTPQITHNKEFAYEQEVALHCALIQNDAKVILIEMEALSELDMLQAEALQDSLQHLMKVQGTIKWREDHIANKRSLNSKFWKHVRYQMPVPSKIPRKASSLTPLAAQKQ
* hit, by the source's call; i = inactive; ! = not confirmed by another sample. The entries come from a sample that favours hits as a whole.

SMILES	ST2 IL33 inh
CCOC(=O)N1CCC(NC2CCN(c3ccc(CC(=O)NCc4ccccc4)cc3)CC2)CC1	i
COCc1nnc(NC(=O)c2ccc(S(=O)(=O)N(CCC#N)CCC#N)cc2)o1	i
CCOc1ccc(C(=O)N2CC3(CCNCC3)CC2C(=O)O)cc1OCC (stereo unspecified)	i
O=C1C(=Cc2cccn2-c2ccc(Cl)cc2)C(=O)c2ccccc21	i
CC(C)c1[nH]nc2c1C1(CCN(Cc3ccccc3)CC1)C(C#N)=C(N)O2	31%*
CCCc1nnc([C@H]2CCN(C3CCN(C(C)=O)CC3)C2)o1	i
CC1(C)C(=O)C2(CCCCC2)C(=O)OC1c1ccc(Br)cc1 (stereo unspecified)	i
Fc1ccc(CN2CCN(c3ccccn3)CC2)cc1Br	33%*
Cc1cc(N2CCCCC2)nc(N2CCN(S(=O)(=O)c3ccc(Br)cc3)CC2)n1	i
O=C(NC[C@H]1O[C@@H](CO)[C@@H](O)[C@H]1N1CCN(c2ccccc2)CC1)c1ccc(F)c(Cl)c1	i
COc1ccc(OC)c(NS(=O)(=O)c2c(C)cc(C)cc2C)c1	i
COc1ccc(OCC(=O)Nc2cc(N3CCCS3(=O)=O)ccc2OC)cc1	i
O=C(O)C(CO)NS(=O)(=O)Cc1ccccc1 (stereo unspecified)	i
COCCNC(=O)C1c2cc(OC)c(OC)cc2C(=O)N(C)C1c1ccccc1F (stereo unspecified)	i
COc1ccc(-c2nccn2-c2cccc(CO)c2)c(Cl)c1OC	i
COc1ccccc1OCCOc1ccc([N+](=O)[O-])cc1/C=C1/C(=O)N(c2ccccc2)N=C1C	i
c1cc(Nc2cccc3nccnc23)c2nccnc2c1	40%*
O=C1[C@H]2C3c4ccccc4C(CO)(c4ccccc43)[C@H]2C(=O)N1c1ccc(F)cc1	i
O=C(CCC1CCN(Cc2nc3ccccc3s2)CC1)NCC1CCCO1 (stereo unspecified)	i
CC(C(=O)Nc1nccs1)N(C)Cc1cn[nH]c1-c1ccc(F)cc1 (stereo unspecified)	i
COc1ccc(CC(=O)NCC2CCCN(Cc3cn(C)c4ccccc34)C2)cc1 (stereo unspecified)	i
Cc1ccsc1-c1cn(CC(CO)Cc2ccco2)nn1 (stereo unspecified)	i
CCN1/C(=c2/sc3nc4ccccc4n3c2=O)C=Cc2cc(C)ccc21	i
CC(C)Cc1ccc2c(N)c(C(=O)O)sc2n1	i
CC(=O)c1ccc(NC(=O)Cc2ccccc2)cc1	i
SMILES	ST2 IL33 inh
CC(Oc1cccc(Cl)c1)C(=O)NN (stereo unspecified)	i
O=C(NC1CC(=O)N(c2ccccc2)C1)c1ccc(Br)o1 (stereo unspecified)	i
CCOc1ccccc1C1C(C(=O)Nc2ccccc2)=C(C)Nc2nnnn21 (stereo unspecified)	i
CC1=C(C(=O)OC(C)(C)C)C(c2ccc(Cl)cc2Cl)C(C#N)=C(N)O1 (stereo unspecified)	i
CCCCc1ncc(CN2CCN(CCC(C)C)C(CCO)C2)[nH]1 (stereo unspecified)	i
O=C1C(=C(c2ccccc2)c2ccccc2)C(=O)c2ccccc21	39%*
O=C(CN1C(=O)/C(=C/c2ccccc2F)Sc2ccccc21)NCc1ccco1	i
O=C1NCCc2c1[nH]c1ccc([N+](=O)[O-])cc21	30%*
O=C(c1ccc(NCc2cccnc2)nc1)N1CCCC(c2ccccc2)CC1 (stereo unspecified)	i
Cc1nc2c(ccc3nc(NC(=O)c4ccc(C)c(C)c4)sc32)s1	41%*
CCC(=O)NC(N)=Nc1nc(C)c2cc(C)ccc2n1	i
COc1ccc(N2CCN(Cc3ccc4nonc4c3)C(C)C2)cc1 (stereo unspecified)	31%*
CCN1CCc2c(sc(NC(=O)c3ccc(Cl)cc3)c2C(=O)OC)C1	89%*
O=C(Nc1nnc(C(c2ccccc2)c2ccccc2)s1)c1cccs1	i
CN(C)CCCN1C(=O)C(O)=C(C(=O)c2ccco2)C1c1ccc(F)cc1 (stereo unspecified)	i
COc1ccccc1-n1c(O)c(C=Nc2ccc(C(F)(F)F)cc2)c2ccccc2c1=O	33%*
CCOc1ccc2c(c1)CN(c1ccc(Br)cc1)CO2	i
COc1ccc(S(=O)(=O)N(Cc2ccccc2)c2ccccc2C(=O)NC2CC2)cc1	i
COc1ccc(-c2c3c(=O)n(C)c(=O)n(C)c3c3c(-c4ccccc4)cc(C)nn23)cc1	31%*
Cc1cccc(N=Cc2nc(-c3ccc(Cl)cc3)oc2O)c1	i
CCOc1ccc(N2C(=O)S/C(=C\c3ccccc3)C2=O)cc1	i
CCOC(=O)c1c(NC(=O)C(C)Oc2ccc(Cl)cc2C)sc(C(N)=O)c1C (stereo unspecified)	i
CCOc1ccc(S(=O)(=O)Nc2cccc(CC)c2)c2cccnc12	i
N#C/C(=C\c1ccc(O)cc1O)c1nc2ccccc2[nH]1	i
c1ccc(-c2cc(-c3ccccc3)n3nnnc3n2)cc1	i
SMILES	ST2 IL33 inh
COc1ccc(C(=O)N[C@@H]2CN(C(=O)NC3CCCCC3)CCC[C@H]2O)cc1	82%*
CC(C)NC(=O)NC[C@H]1O[C@@H](CO)[C@@H](O)[C@H]1N1CCN(c2cccc(C(F)(F)F)c2)CC1	44%*
CC(=O)N1N=C(c2ccccc2)CC1c1ccc(Br)cc1 (stereo unspecified)	i
O=C(Cc1ccc(F)cc1)Nc1c(C(=O)Nc2cccc(F)c2)oc2ccccc12	93%*
O=C(CSc1nc2c(c(=O)n1-c1ccc(F)cc1)SCC2)NCc1ccc(F)cc1	i
CCOc1ccc(-c2cn(-c3cc(Cl)c(OC)cc3OC)c(=O)[nH]2)cc1Cl	i
O=C(NC1CCCCCC1)C1CCC(CNS(=O)(=O)c2cccc3nsnc23)CC1 (stereo unspecified)	i
O=C(/C=C/CCc1ccccc1)CCc1ccccc1	i
CCN(CC)c1ccc(N=Cc2ccc(N(CC)CC)cc2O)cc1	60%*
NNC(=O)CNc1ccc(Cl)cc1Br	i
Cc1ccc2c(c1)c1c3n2CCCN=C3CCC1	i
Cc1ccc(OCCn2cnc3ccccc3c2=O)c(Br)c1	i
COc1cc2c(cc1OC)C(C(=O)N(C)Cc1ccccc1)C(c1ccccc1F)N(C)C2=O (stereo unspecified)	i
COc1ccc(N2C(=O)S/C(=C\c3ccc(O)cc3)C2=O)cc1	i
Oc1c(C=Nc2ccc(Br)cc2)[nH]c2ccc(Br)c(Cl)c12	30%*
Cc1ccc([N+](=O)[O-])cc1N1C(=O)/C(=C\c2ccccc2)N=C1c1ccccc1	40%*
O=[N+]([O-])c1ccc(-c2cn3ccsc3n2)cc1	i
COc1ccc(C2C(C#N)=C(N)Oc3n[nH]c(C)c32)cc1COc1ccccc1C (stereo unspecified)	i
COc1ccc(NS(=O)(=O)c2ccc(N=Cc3cc(Br)ccc3O)cc2)nn1	i
C=CCN1CC(C(=O)NCCN2Cc3ccccc3OC(c3ccsc3)C2)CC1=O (stereo unspecified)	i
Cc1ccc(-n2c(SC(C)c3ccccc3)nc3c(c2=O)SCC3)cc1 (stereo unspecified)	31%*!
O=C(Nc1ccc(S(=O)(=O)N2CCCC2)cc1)C(F)(F)F	i
CCOC(=O)c1ccc(Nc2ncnc3c2cnn3-c2ccc(Cl)cc2)cc1	i
CCSC[C@H](N)C(=O)NCc1cnn2ccccc12	i
CN1C[C@@H](NC(=O)c2cccnc2)C[C@H]1c1nc(-c2ccc(Cl)cc2)no1	i
O=C1NC(=O)c2cc(N=Cc3ccc(Cl)cc3)ccc21	i
